Most compounds without a hit are left out; they make up all but 10% or so of the library.
BAZ2B block = blocks human BAZ2B; AlphaScreen BAZ2B-H3K14Ac peptide displacement; Potency, µM (top dose mostly 114 µM), for the others: at the highest dose activity change, negative = inhibition, actives largely listed as inhibitors; 360,000 tested, 4.4% active; AID 504333; further: potency means the concentration at half of the fitted maximal effect; on the % scale 0 is the no-effect control and ±100 the full control effect; nearly all actives have a fitted effect of over 60% in size
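BAZ2B (50 nM) with biotin-H3(5-23)K14Ac peptide (50 nM) in PBS pH 7.4, 0.01% Tween-20, preformed 30 min, then compound 30 min at room temperature; top concentration 110uM. AlphaScreen streptavidin donor/nickel chelate acceptor beads (10 ug/mL final), 20 min dark, signal read.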
CtBP-E1A blk = inhibitors of CtBP/E1A interaction; AlphaScreen GST-E1A/His-CtBP binding, 1536-well; active compounds read low; activity change, % (no concentration beside the values); 340,000 tested, 0.49% active; in the data active means activity change below about -65%; inconclusive means mostly about -30% to -63%; further: on the % scale 0 is the no-effect control and ±100 the full control effect
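Steps: dispense buffer (Tris pH 8.0, NaCl 300 mM, TCEP 1 mM, BSA, Tween 20); add 5X protein mix (GST-E1A, His-CtBP, 125 nM each); pin 23 nL compound; 2 h at 37 °C, dark; add 5X beads (50 ug/mL); 1 h; read.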
HP1b chromo inh = inhibitors of HP1-beta chromodomain binding to methylated histone tails. P83916. AlphaScreen HP1-beta / biotin-H3K9me3 peptide binding. Potency, µM (highest dose often 114 µM), for inactives: at the top dose activity change, negative = inhibition, most hits filed as inhibitors. 390,000 tested, 0.56% active; further: potency means the concentration at half of the fitted maximal effect; nearly all actives have a fitted effect of over 70% in size
Target sequence (P83916 whole entry, looked up): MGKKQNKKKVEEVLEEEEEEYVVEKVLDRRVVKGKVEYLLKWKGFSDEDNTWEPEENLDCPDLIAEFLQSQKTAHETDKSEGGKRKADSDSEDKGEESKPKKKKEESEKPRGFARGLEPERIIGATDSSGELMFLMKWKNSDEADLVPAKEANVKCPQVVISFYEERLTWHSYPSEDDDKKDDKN
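AlphaScreen: HP1-beta (50 nM) preformed 30 min with biotin-H3(1-18)K9me3 peptide (50 nM) in PBS pH 7.4, 0.01% Tween-20. Compound added for 30 min at RT, then streptavidin donor/nickel chelate acceptor beads (10 ug/mL) for 30 min.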
G9a block = G9a (human) methyltransferase inhibition | Q96KQ7 | 350,000 tested, 8.8% active | Potency, µM (top dose mostly 102 µM), without a hit: top-dose activity, negative = inhibition, most hits filed as inhibitors | G9a H3K9 monomethylation, AlphaScreen, 2 h; further: potency means the concentration at half of the fitted maximal effect; on the % scale 0 is the no-effect control and ±100 the full control effect; nearly all actives have a fitted effect of over 75% in size
Target sequence (Q96KQ7 913-1193 limits assumed): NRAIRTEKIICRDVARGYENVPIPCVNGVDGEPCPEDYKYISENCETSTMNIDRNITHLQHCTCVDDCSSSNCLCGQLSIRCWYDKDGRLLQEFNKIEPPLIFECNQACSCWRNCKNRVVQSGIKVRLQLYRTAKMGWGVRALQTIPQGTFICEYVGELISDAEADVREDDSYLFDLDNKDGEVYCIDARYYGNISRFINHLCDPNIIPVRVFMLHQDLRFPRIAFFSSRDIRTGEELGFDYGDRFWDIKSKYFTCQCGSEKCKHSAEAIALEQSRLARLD
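Quantitative HTS format: methyltransferase activity on a biotin-tagged H3K9 peptide is measured by AlphaScreen, using a rabbit anti-monomethyl-H3K9 antibody with streptavidin donor and anti-IgG acceptor beads. Final levels are 20 nM enzyme, 500 nM peptide, 20 uM SAM; 2 h RT.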
JMJD2A Tudor inh = JMJD2A Tudor domain (human) inhibition; O75164; AlphaScreen JMJD2A-Tudor / H3K4me3 peptide binding; Potency, µM (top dose mostly 114 µM), inactives show top-dose activity change, negative = inhibition, actives largely listed as inhibitors; 390,000 tested, 4.4% active; AID 504339; further: potency means the concentration at half of the fitted maximal effect; on the % scale 0 is the no-effect control and ±100 the full control effect; nearly all actives have a fitted effect of over 50% in size
Six1-Eya2 blk = blocks human Six1 binding to Eya2 | Q15475+O00167 | AlphaScreen GST-Six1/His-Eya2 binding, biochemical; active compounds read low | activity change, % (test concentration not listed) | 360,000 tested, 0.56% active; in the data active means activity change below about -65%; inconclusive means mostly about -30% to -63%; further: on the % scale 0 is the no-effect control and ±100 the full control effect
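Six1/Eya2 binding was read as AlphaScreen signal after compounds were pinned into GST-Six1 plus His-tagged Eya2 (5X stock 250/500 nM) in pH 8.0 Tris/NaCl/TCEP buffer, beads added, then incubated 1 h, 37 C, dark.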
Active calls of the source: *; [ ] = remark or other dose. Unless noted, the call rests on the fitted dose curve; in most records, active means well fitted inhibition curve with a large enough effect; inconclusive means small, poorly fitted or top-dose-only effect; inactive means no such curve, though single readings can be large or run the other way.

What do the screens show for `Cc1ccc(NC(=O)COc2ccc3oc4c(c3c2)CCCC4)c(C)c1`?
BAZ2B block: -1%; HP1b chromo inh: 51%; G9a block: inconclusive; JMJD2A Tudor inh: -9%

How did Cc1cc(C)nc(NS(=O)(=O)c2ccc(NC(=O)c3ccc(S(=O)(=O)N4CC(C)OC(C)C4)cc3)cc2)n1 (centres undefined) do in these assays?
BAZ2B block: 4%; CtBP-E1A blk: -10; HP1b chromo inh: 22%; G9a block: 8.9µM*; JMJD2A Tudor inh: -12%; Six1-Eya2 blk: 6

What do the screens show for `COc1ccc(OC)c(CCNC(=O)CCc2cn(Cc3cc(C)ccc3C)c3ccccc23)c1`?
BAZ2B block: inconclusive; HP1b chromo inh: 6%; G9a block: inconclusive; JMJD2A Tudor inh: inconclusive

How did CC(=O)NC(Nc1nc2c(s1)CCCC2)(C(F)(F)F)C(F)(F)F do in these assays?
BAZ2B block: -3%; CtBP-E1A blk: 7; HP1b chromo inh: inconclusive; G9a block: 50µM*; JMJD2A Tudor inh: -2%; Six1-Eya2 blk: 5

What do the screens show for `Cc1ccc(SCC(=O)Nc2cccc(S(=O)(=O)N3CCOCC3)c2)cc1C`?
BAZ2B block: 13%; CtBP-E1A blk: inconclusive; HP1b chromo inh: 7%; G9a block: -7%[12.7 µM]; JMJD2A Tudor inh: 2%; Six1-Eya2 blk: -28

Results for Cc1oc(-c2ccc(Cl)cc2)cc1-c1nn2c(-c3ccco3)nnc2s1 ?
BAZ2B block: 35µM*; G9a block: inconclusive

What do the screens show for `Cc1ccccc1C1c2[nH]c3ccccc3c2CCN1C(=O)c1ccc(=O)n(C)n1` (centres undefined)?
BAZ2B block: 10µM*; CtBP-E1A blk: 23; HP1b chromo inh: -3%; G9a block: -25%[59 µM]; JMJD2A Tudor inh: inconclusive; Six1-Eya2 blk: -5

What do the screens show for `COc1ccccc1C(=O)Nc1nnc(SCc2cc(=O)c3ccccc3[nH]2)s1`?
BAZ2B block: inconclusive; HP1b chromo inh: 28%[57 µM]; G9a block: -9%[59 µM]; JMJD2A Tudor inh: -17%

Results for CN(C)c1ccc(NC(=O)c2ccc3nsnc3c2)cc1 ?
BAZ2B block: -11%; CtBP-E1A blk: -17; HP1b chromo inh: -13%; G9a block: 4.5µM*; JMJD2A Tudor inh: -35%; Six1-Eya2 blk: -13

Results for CC1CC(OCC(O)C[N+]2(C)CCOCC2)CC(C)(C)C1 (centres undefined) ?
BAZ2B block: 11%; CtBP-E1A blk: 2; HP1b chromo inh: inconclusive; G9a block: 40µM*; JMJD2A Tudor inh: -2%; Six1-Eya2 blk: 9

How did CCOC(=O)c1c(NC(=O)C2C3C=CC(C3)C2C(=O)O)sc2c1CCCC2 (centres undefined) do in these assays?
BAZ2B block: -29%; CtBP-E1A blk: -6; HP1b chromo inh: 35%; G9a block: -43%; JMJD2A Tudor inh: -19%; Six1-Eya2 blk: -7

How did Brc1cc2c(cc1Br)OCCOCCOCCOCCO2 do in these assays?
BAZ2B block: -24%; CtBP-E1A blk: -1; HP1b chromo inh: -22%; G9a block: 24%; JMJD2A Tudor inh: 8.9µM*; Six1-Eya2 blk: 8

What do the screens show for `Cc1ccc(S(=O)(=O)N(C)/N=C/C=C/c2ccccc2)cc1`?
BAZ2B block: -4%; CtBP-E1A blk: -4; HP1b chromo inh: 20%; G9a block: 35µM*; JMJD2A Tudor inh: -26%; Six1-Eya2 blk: 2

How did Cc1ccc(Cl)cc1NC(=O)CN(C)S(=O)(=O)c1ccc2c(c1)n(C)c(=O)c(=O)n2C do in these assays?
BAZ2B block: -11%; HP1b chromo inh: 33%; G9a block: -1%[59 µM]; JMJD2A Tudor inh: 5%

How did COc1ccc(C(=O)Oc2ccc(C(c3c(C)[nH][nH]c3=O)c3c(C)[nH][nH]c3=O)cc2OC)cc1 do in these assays?
BAZ2B block: inconclusive; HP1b chromo inh: 15%; G9a block: -32%[59 µM]; JMJD2A Tudor inh: inconclusive

What do the screens show for `COc1ccc(NC2CCCN(C(=O)c3cn(C)c4ccccc34)C2)cc1` (centres undefined)?
BAZ2B block: inconclusive; CtBP-E1A blk: -10; HP1b chromo inh: -11%; G9a block: 18µM*; JMJD2A Tudor inh: -26%; Six1-Eya2 blk: -10

How did COc1ccc(NC(=O)NCCCN2CCC(Cc3ccccc3)CC2)cc1 do in these assays?
BAZ2B block: -12%; HP1b chromo inh: 4%; JMJD2A Tudor inh: -24%; Six1-Eya2 blk: -9

What do the screens show for `COC(=O)c1ccccc1NC(=O)Cn1c(=O)n(CCCC(=O)NCc2ccccc2OC)c(=O)c2ccccc21`?
BAZ2B block: 2%; HP1b chromo inh: 26%; G9a block: 2%[59 µM]; JMJD2A Tudor inh: 14%

How did C#CCOCCOCCOCCNc1nc(N2CCN(C(=O)C([C@@H](C)O)n3cc([C@@H](N)CCCCN)nn3)CC2)nc(N2CCN(C(=O)[C@H](CC(N)=O)n3cc([C@@H](N)C(C)C)nn3)CC2)n1 (some centres undefined) do in these assays?
CtBP-E1A blk: -6; HP1b chromo inh: 18%; JMJD2A Tudor inh: inconclusive; Six1-Eya2 blk: -1

Results for Cc1ccc(C(=O)n2nc(-c3ccco3)nc2N)cc1 ?
BAZ2B block: 3%; CtBP-E1A blk: -16; HP1b chromo inh: 43%; G9a block: 6%[59 µM]; JMJD2A Tudor inh: -9%; Six1-Eya2 blk: 9

How did COc1cc(Nc2ncc3c(n2)CCN(Cc2cccc(C)c2)C3)cc(OC)c1 do in these assays?
BAZ2B block: inconclusive; HP1b chromo inh: 12%; G9a block: 1%[12.7 µM]; JMJD2A Tudor inh: inconclusive

What do the screens show for `COc1ccc(OC)c(NC(=O)CSc2nncc3ccc(OC)c(OC)c23)c1`?
BAZ2B block: 79µM*; CtBP-E1A blk: -21; HP1b chromo inh: 9%; JMJD2A Tudor inh: -33%; Six1-Eya2 blk: -5

Results for O=[N+]([O-])c1ccc(Nc2ccc(N3CCOCC3)cc2)c([N+](=O)[O-])c1 ?
BAZ2B block: 11µM*; CtBP-E1A blk: -2; HP1b chromo inh: 32µM*; G9a block: 22µM*; JMJD2A Tudor inh: inconclusive; Six1-Eya2 blk: -5

Results for CCN1CCN(c2ccc(S(=O)(=O)N3CCOCC3)cc2NC(=O)/C=C/c2ccc(OC)c(OC)c2)CC1 ?
BAZ2B block: 6%; CtBP-E1A blk: 3; HP1b chromo inh: 10%; G9a block: 14µM*; JMJD2A Tudor inh: -20%; Six1-Eya2 blk: -4

How did Cc1ccc(NC(=O)Cn2cc(C(=O)c3cccs3)c3ccccc32)cc1C do in these assays?
BAZ2B block: -13%; HP1b chromo inh: 38%; G9a block: -20%[59 µM]; JMJD2A Tudor inh: -14%

Results for O=C(Oc1ccc(C(=S)N2CCOCC2)cc1)c1cccc(Cl)c1 ?
BAZ2B block: -30%; CtBP-E1A blk: 0; HP1b chromo inh: inconclusive; G9a block: 45µM*; JMJD2A Tudor inh: -22%; Six1-Eya2 blk: -80*

How did Cc1ccc(S(=O)(=O)Nc2cc3c(cc2NCc2ccccc2)n(C)c(=O)n3C)c(C)c1 do in these assays?
BAZ2B block: 50µM*; HP1b chromo inh: -16%; G9a block: 11µM*; JMJD2A Tudor inh: inconclusive

What do the screens show for `COc1cc(OC)c2ccc(=O)oc2c1C(CCN1CCCCC1)c1ccc(N(C)C)cc1` (centres undefined)?
BAZ2B block: 40µM*; CtBP-E1A blk: -20; HP1b chromo inh: -32%; G9a block: inconclusive; JMJD2A Tudor inh: 35µM*; Six1-Eya2 blk: -17
